From PubChem BioAssay (Tox21)
Inconclusive results are not listed. Unmarked numbers belong to inactive results. Activity calls are given as the source filed them. Calls follow the shape of the dose curve; as a rule, active = well fitted cell-killing curve with a large enough effect in the repeat runs; inconclusive = weak or mixed curves, or effect the other way; inactive = flat fitted curve, though single readings scatter.

Assay: qHTS assay to identify small molecule antagonists of the retinoid acid receptor (RAR) signaling pathway - cell viability counter screen (AID 1159551); also: nearly all actives have a fitted effect of over 35% in size
Settings: C3RL4 cells viability, ATP luminescence (CellTiter-Glo), 6 h; series mostly up to 92.4 µM; activity change, negative = cytotoxicity: at the top concentration
Source text: U.S. Tox21 Program National Center for Advancing Translational Sciences [NCATS] NIH Chemical Genomics Center [NCGC] U.S. Environmental Protection Agency [EPA] National Institutes of Environmental Health Sciences [NIEHS] National Toxicology Program [NTP] U.S. Food and Drug Administration [FDA] Tox21 Assay Overview: All-trans Retinoic acid (atRA) is the potent natural metabolite of retinol and plays an important role in normal embryonic development and maintenance of cellular phenotype in adult animals. atRA is the activating ligand for the retinoic acid receptors (RARs) which form heterodimers with retinoid X receptors (RXRs) on the retinoic acid response element (RARE). Through activation of the RAR/RXRs nuclear receptors, atRA regulates the transcription of a large number of protein-coding genes and regulatory RNAs. Intracellular levels of atRA are controlled by the retinol signaling pathway (RSP) that regulates the biosynthesis and catabolism of atRA to maintain physiological levels. Chemicals that interfere with the RSP can cause abnormal intracellular levels of atRA and therefore are potential developmental toxicants. To assess compounds for the potential adverse effect on embryonic development through interfering with retinol signaling, a cell-based RARE luciferase reporter gene assay was used. C3RL4 cell line (OARSA/CFSAN/FDA, Laurel, MD) was used to screen Tox21 10K compound library for identifying inhibitors of the RSP. Also cytotoxicity was assessed by determining the viability of cells based on the quantitation of ATP.
Tox21 Assay Protocol Summary: C3RL4 cells were seeded at 1,000/well in 4 uL of assay medium into white solid 1,536-well tissue culture plates (Greiner Bio-One North America Inc. Monroe, NC) using a Multidrop Combi (Thermo Scientific, Waltham, MA) dispenser. After incubation at 37 C and 5% CO2 for an overnight, 23 nL of compounds dissolved in DMSO, positive control or DMSO only were transferred by a Pintool station (Kalypsys, San Diego, CA). One ul of 1 uM (final concentration) of Retinol was added right after the compound addition by using a Flying Reagent Dispenser (FRD) (Aurora Discovery, San Diego, CA). After 6 hr incubation at 37 C and 5% CO2, 5 uL of CellTiter-Glo reagent (Promega Corporation, Madison, WI) was added to each assay plate using an FRD. Luminescence was quantified on a ViewLux plate reader (PerkinElmer, Waltham, MA) after 30 min incubation at room temperature.
% is scaled to controls: 0 for no effect and ±100 for the full control effect.

Row | Compound | activity change, negative = cytotoxicity | Potency
1 | O=C(CCCCCCCCC#CI)Oc1ccccc1 | 0.346% [at 42.5 µM] | 
2 | O=C(C(=O)c1ccccc1)c1ccccc1 | 1.54% | 
3 | CSc1ccc(Oc2ccc(S(N)(=O)=O)cc2CN(C)C)cc1C | -1.67% | 
4 | Cc1cc(O)c(C(C)C)cc1Cl | -8.11% [at 42.5 µM] | 
5 | O=c1[nH]c2ccc(S(=O)CCN3CCC(Cc4ccc(F)cc4)CC3)cc2o1 (stereo not given) | -5.31% | 
6 | CCOC(=O)OCC | -2.49% | 
7 | Brc1cc(-c2ccc(Br)c(Br)c2Br)cc(Br)c1Br | 1.37% [at 42.5 µM] | 
8 | CCCCCCOC(=O)CCCCCCCC(=O)OCCCCCC | 1.29% | 
9 | CC(N)CN (stereo not given) | -1.05% | 
10 | Fc1ccccc1[C@@H](F)COC1CCC(Nc2ncnc3[nH]ncc23)CC1 (stereo not given in full) | -2.14% | 
11 | CC(C)CCCC(=O)O | 0.355% | 
12 | CCCCC/C(=C\c1ccccc1)CO | -7.42% | 
13 | CC(C)C(=O)O | -1.06% | 
14 | CC1=NN(c2ccc(C(=O)O)cc2)C(=O)C1 | 2.72% | 
15 | COC(=O)CC(=O)C(C)(C)C | -0.409% | 
16 | O=C(CCC1CCN(Cc2ccccc2)CC1)c1ccc2c(c1)NCCCC2 | -0.0595% [at 42.5 µM] | 
17 | CCCCCCOC(=O)C(C)C | 0.125% | 
18 | O=C(Nc1ccc([N+](=O)[O-])cc1)Nc1ccc([N+](=O)[O-])cc1 | 0.0511% [at 42.5 µM] | 
19 | CCN(Cc1cccc(S(=O)(=O)O)c1)c1ccc(C(=C2C=CC(=[N+](CC)Cc3cccc(S(=O)(=O)[O-])c3)C=C2)c2ccccc2)cc1 | 1.51% [at 42.5 µM] | 
20 | COc1cc2[nH]c(=O)[nH]c(=O)c2cc1OC | 6.57% [at 42.5 µM] | 

Row | Compound | activity change, negative = cytotoxicity | Potency
21 | CC(C)CCCCCCOC(=O)CCCCC(=O)OCCCCCCC(C)C | 5.31% | 
22 | O=C(c1ccc(O)cc1)c1ccc(Cl)cc1 | -6.19% | 
23 | CCCCCCCCCCCC(=O)[O][Sn]([CH2]CCC)([CH2]CCC)[O]C(=O)CCCCCCCCCCC | 6.92% [at 42.5 µM] | 
24 | Nc1nc(Cl)nc2c1ncn2[C@@H]1O[C@H](CO)[C@@H](O)[C@@H]1F | 3.77% [at 42.5 µM] | 
25 | Cc1cc(C(=C2C=CC(=Nc3ccc(S(=O)(=O)O)cc3S(=O)(=O)O)C=C2)c2ccc(Nc3ccc(S(=O)(=O)O)cc3)cc2)ccc1N | -4.11% [at 42.5 µM] | 
26 | CC(Cl)C(Cl)Cl (stereo not given) | 4.79% | 
27 | O=C1OCCN1/N=C/c1ccc([N+](=O)[O-])o1 | -5.71% [at 42.5 µM] | 
28 | CCOC(=O)CC(=O)C(=O)OCC | -1.7% | 
29 | N#C/C(=C1\SCC(c2ccccc2Cl)S1)n1ccnc1 (stereo not given) | 2.05% [at 42.5 µM] | 
30 | c1cc[c]([Bi]([c]2ccccc2)[c]2ccccc2)cc1 | -4.68% | 
31 | C1COCO1 | 2.33% | 
32 | CCC(C)(O)CCC=C(C)C (stereo not given) | 5.31% | 
33 | CCC(=O)OC/C=C/c1ccccc1 |  | inactive
34 | CC(C)=CC=O | 3.18% | 
35 | CCOC(=O)c1ccccc1C | -0.221% | 
36 | CN(C(=O)C(Cl)Cl)c1ccc(OC(=O)c2ccco2)cc1 | -0.0896% [at 42.5 µM] | 
37 | O=C(N[C@@H](c1ccccc1)[C@@H]1CCCCN1)c1cccc(C(F)(F)F)c1Cl | -7.18% | 
38 | Oc1ccc(Nc2ccccc2)cc1 | 9.02% | 
39 | Cc1nc2ccccn2c(=O)c1CCN1CCC(C(=O)c2ccc(F)cc2)CC1 | -0.409% [at 42.5 µM] | 
40 | CN1CCN(c2c(F)cc3c(=O)c(C(=O)O)cn4c3c2OCN4C)CC1 | -0.366% [at 19 µM] | 
